# From paper PMC4336329 (PLoS ONE, 2015)
# Among all 310,000 compounds or so, about 14,000 (4.5%) showed an effect of 50% or more. Effects have a minus sign here. The entries come from a sample that favours strong results as a whole.
# Target: human ether-à-go-go-related gene (hERG) potassium channel (human, UniProt Q12809)
# Assay: primary screen, population patch clamp on CHO cells stably expressing hERG; higher = less effect of the substance
# 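Further: peak tail current of the secondary pulse compared with the same well before compound.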
# Sequence of human ether-à-go-go-related gene (hERG) potassium channel (Q12809 whole entry, looked up): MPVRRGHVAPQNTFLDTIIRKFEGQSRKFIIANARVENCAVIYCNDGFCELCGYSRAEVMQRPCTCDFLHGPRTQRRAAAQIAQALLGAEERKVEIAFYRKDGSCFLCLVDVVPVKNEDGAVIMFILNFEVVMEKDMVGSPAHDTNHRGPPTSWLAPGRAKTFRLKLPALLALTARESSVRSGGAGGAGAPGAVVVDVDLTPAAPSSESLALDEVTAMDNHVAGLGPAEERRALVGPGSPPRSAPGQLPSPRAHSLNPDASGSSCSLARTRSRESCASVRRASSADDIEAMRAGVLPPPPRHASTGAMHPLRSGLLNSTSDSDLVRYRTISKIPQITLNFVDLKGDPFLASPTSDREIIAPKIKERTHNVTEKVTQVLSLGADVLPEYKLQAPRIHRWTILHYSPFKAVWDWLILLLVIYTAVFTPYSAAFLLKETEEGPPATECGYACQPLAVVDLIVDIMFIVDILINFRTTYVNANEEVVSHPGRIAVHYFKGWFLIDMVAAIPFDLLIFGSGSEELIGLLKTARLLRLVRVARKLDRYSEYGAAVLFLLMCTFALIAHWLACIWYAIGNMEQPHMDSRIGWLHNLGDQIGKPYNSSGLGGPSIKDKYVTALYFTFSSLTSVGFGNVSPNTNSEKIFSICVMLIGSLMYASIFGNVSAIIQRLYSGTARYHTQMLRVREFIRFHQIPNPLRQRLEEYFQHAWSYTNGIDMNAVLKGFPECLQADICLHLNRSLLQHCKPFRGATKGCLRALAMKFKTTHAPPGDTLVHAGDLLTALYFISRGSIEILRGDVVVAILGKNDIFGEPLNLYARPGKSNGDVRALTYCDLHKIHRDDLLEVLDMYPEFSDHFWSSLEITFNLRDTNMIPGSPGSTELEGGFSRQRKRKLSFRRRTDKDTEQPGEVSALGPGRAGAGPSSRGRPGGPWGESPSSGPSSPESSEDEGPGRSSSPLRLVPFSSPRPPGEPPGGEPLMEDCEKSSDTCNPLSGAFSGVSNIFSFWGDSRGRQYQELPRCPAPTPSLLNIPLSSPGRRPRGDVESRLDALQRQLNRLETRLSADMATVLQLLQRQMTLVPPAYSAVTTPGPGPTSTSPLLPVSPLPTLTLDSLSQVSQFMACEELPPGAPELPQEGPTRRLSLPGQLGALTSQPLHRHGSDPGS
row,Compound,"hERG current change (%, negative = inhibition) at 10uM [%]"
1,Cc1ccc2[nH]c3c(=O)n(CC(=O)NCc4ccco4)ncc3c2c1,21.9
2,COCCCn1c(SCC(=O)Nc2ccc(C(=O)OC)cc2)nc2ccccc2c1=O,-25.6
3,CCC(C(=O)Nc1nccs1)c1ccccc1 (centres unmarked),9.98
4,CCOc1ccccc1NC(=O)NNS(=O)(=O)c1cc(C)ccc1C,6.71
5,COc1ccccc1Nc1nc(NCC2CCCO2)c2ccccc2n1.Cl (centres unmarked),-59.6
6,O=C(Cc1ccccc1)NCC(=O)N1CCN(c2ccccc2)CC1,5.93
7,COc1ccccc1N1CCN(Cc2ccc(SC)cc2)CC1.O=C(O)C(=O)O,-72.9
8,Cc1c(C(=O)NCCCN2CCOCC2)sc2nc(-c3ccccc3)cn12,-48.5
9,COc1cccc(N2CCN(C(=S)Nc3ccc(F)cc3)CC2)c1,16.1
10,Cc1ccc(N2C(=O)SC(Cc3ccccc3)C2=O)cc1 (centres unmarked),13.7
11,COc1ccc(C(=O)N(C)Cc2ccccn2)cc1OC1CCN(C(C)C)CC1,9.45
12,Cc1ccc(NC(=O)CN2CCc3ccccc3C2)cc1,-30.3
13,CN(C)S(=O)(=O)c1ccc(C(=O)N2CCN=C2SCc2ccccc2)cc1,20.9
14,COc1cccc(CN(C)C(=O)CCN(c2ccccc2)S(=O)(=O)c2ccc(C)cc2)c1OC,-30.4
15,COc1ccc(NC(=O)c2ccc(Br)c(S(=O)(=O)N3CCOCC3)c2)cc1,1.53
16,O=C(CN1CCN(C/C=C/c2ccccc2)CC1)NCc1ccc(Cl)cc1,-78
17,N#C/C(=C\c1cccnc1)c1ccc(Br)cc1,-5.44
18,COCC(C)N1CCC(n2nccc2NC(=O)c2ccccc2Cl)CC1 (centres unmarked),-47.9
19,Cc1ccc2c(CN3CCCCC3)cc(=O)oc2c1,-16.1
20,CCCn1c(=O)c2c(nc3n2CCCN3CCc2ccccc2)n(C)c1=O,-65.4
21,CCn1c(C2CCN(Cc3ccccc3)CC2)n[nH]c1=S,-17.3
22,CN(C)N1C(N)=C(C#N)C(c2cccnc2)C2=C1CCCC2=O (centres unmarked),-9.73

row,Compound,"hERG current change (%, negative = inhibition) at 10uM [%]"
1,O=C(/C=C/c1ccc(Cl)c([N+](=O)[O-])c1)Nc1cccnc1,-17.3
2,Cc1ccc(C2NC(=O)c3c(sc4c3CCN(C)C4)N2)s1 (centres unmarked),-36.8
3,Fc1ccc(N2CCN(Cc3c[nH]c4ccccc34)CC2)cc1,-68.3
4,O=C(O)/C=C1\NC(=O)c2ccccc21,17
5,N#CC1=C(SCC(=O)Nc2cccc3cccnc23)NC(=O)C(C#N)C12CCCCC2 (centres unmarked),-20.7
6,Cc1[nH]c2ccccc2c1C(c1ccccn1)N1CCC(C(N)=O)CC1 (centres unmarked),-11.4
7,CN(CCCC(=O)NCc1ccccc1)S(=O)(=O)c1ccc([N+](=O)[O-])cc1,-65.6
8,COCCn1c(SCC(=O)Nc2nnc(C)s2)nnc1-c1ccncc1,-0.996
9,O=C(O)c1ccc(N2CCN(Cc3ccc4c(c3)OCO4)CC2)c([N+](=O)[O-])c1,17.3
10,CCOC(=O)c1c(C)nc(-c2ccccc2)nc1N,7.25
11,Cc1ccc(-n2nc(C)c3c(C)c(CCC(=O)O)c(C)nc32)cc1C,30.7
12,COC(=O)C1=C2c3[nH]c4ccccc4c3CCN2C(=O)CC1,-23.1
13,CC1CCCC(C)N1CCCNC(=O)CCn1c(=O)c2cccn2c2cccnc21 (centres unmarked),16.7
14,COc1ccc([N+](=O)[O-])cc1N(CC(O)CN1CCCCC1)S(=O)(=O)c1ccc(C)cc1 (centres unmarked),-42.7
15,CCc1ccc(N2CC(O)(c3cccs3)[N+]3=C2SCCC3)cc1.[Br-] (centres unmarked),-70
16,CS(=O)(=O)c1nc(-c2ccccc2)cc(-c2ccccc2)c1C#N,8.33
17,Cc1ccccc1-n1nc(C(=O)c2cccs2)cc(-c2nc3ccccc3[nH]2)c1=N,-1.9
18,COc1ccc(CN2CCN(c3ccccc3OC)CC2)cc1OC.O=C(O)C(=O)O,-57.9
19,O=C(Cc1ccc(S(=O)(=O)N2CCCC2)s1)N1CCOCC1,-0.493
20,CCn1cc(C(=O)N(C)c2ccc(OC)cc2OC)c2cc(OC)c(OC)cc2c1=O,12.4
21,COc1ccc(S(=O)(=O)N2CCCN(CC(=O)Nc3ccc(OC)c(Cl)c3)CC2)cc1,-33.3
22,CCN(CCCNC(=O)C1CCN(S(=O)(=O)CC)CC1)c1cccc(C)c1,-40.4

row,Compound,"hERG current change (%, negative = inhibition) at 10uM [%]"
1,Cn1nnnc1SCC(=O)Nc1ccc(S(=O)(=O)N2CCOCC2)cc1,3.21
2,Cc1nc2ccc(NC(=O)c3ccc(Cl)c(S(=O)(=O)N(C)c4ccccc4)c3)cc2s1,10.3
3,O=C(Cc1ccc(S(=O)(=O)N2CCOCC2)s1)N1CCN(S(=O)(=O)c2cccc([N+](=O)[O-])c2)CC1,-27.1
4,Cc1nc([N+](=O)[O-])c(N2CCN(C)CC2)n1Cc1ccccc1,-10.4
5,CNS(=O)(=O)Cc1ccc2[nH]cc(CCN(C)C)c2c1,10.6
6,Cc1onc(-c2ccccc2)c1C(=O)N1CCN(S(=O)(=O)c2ccccc2C(F)(F)F)CC1,22.6
7,Cc1cc(C)n(CCCNC(=O)Cn2nnnc2CN2C[C@@H](C)O[C@@H](C)C2)n1,6.72
8,CN(CC(=O)Nc1ccc2c(c1)OCO2)S(=O)(=O)c1ccc(F)cc1,-4.45
9,O=C(NCCN1CCN(Cc2ccccc2Cl)CC1)Nc1ccccc1,-47.5
10,COc1ccc(C(=O)C2CCCN(Cc3nc4ccccc4nc3C)C2)cc1OC (centres unmarked),-84.9
11,CCCCC1=CC2=CC(=O)C(C)(OC(=O)CC)C(=O)C2=CN1c1ccc(OC)cc1 (centres unmarked),-13
12,C=CCN(c1ccc(Br)cc1C(=O)OC)S(C)(=O)=O,0.801
13,CC12CC3CC(C)(C1)CC(C(=O)NCc1cccnc1)(C3)C2,-11.6
14,COc1ccc(CCN(Cc2nc(-c3ccccc3)no2)Cc2nc(-c3ccccc3)no2)cc1OC,-3.37
15,Cc1cc2oc(=O)cc(CN3CCN(Cc4ccccc4)CC3)c2cc1O,-53.3
16,c1cn(-c2ccc(-c3ccnc4ncnn34)cc2)cn1,-27.2
17,COc1ccc(CSc2cccc3cccnc23)cc1[N+](=O)[O-],1.59
18,CCn1c(=O)c2c(nc3n2CCCN3CCc2ccccc2)n(C)c1=O,-21.2
19,COc1ccc(C2C(C#N)=C(C)NC3=C2C(=O)CC(C)(C)C3)c(OC)c1 (centres unmarked),-6.3
20,C/C=C/c1ccc(OCC(O)CN(C)Cc2ccc(SC)cc2)c(OC)c1.O=C(O)C(=O)O (centres unmarked),-71.2
21,Cc1ccc(N(Cc2ccccc2)C(=O)c2ccc(Cl)c(S(=O)(=O)N3CCOCC3)c2)cc1,-70.3
22,Cc1ccccc1CC(=O)N(CCN(C)C)CC1CCCN(Cc2ccccc2F)C1 (centres unmarked),1.19

row,Compound,"hERG current change (%, negative = inhibition) at 10uM [%]"
1,COCC1CCCN(Cc2cn(Cc3ccccc3)nc2-c2cc3ccccc3o2)C1 (centres unmarked),-72.8
2,Cl.OC(COCc1ccccc1)CN1CCN(Cc2ccc3c(c2)OCO3)CC1 (centres unmarked),-45
3,Cc1noc(C)c1C(=O)NC(C)C1CCCO1 (centres unmarked),3.08
4,Cc1cc(Br)c(NC(=O)COC(=O)CSc2nnc(-c3ccc(Cl)cc3)o2)c(Br)c1,1.39
5,Cc1ccc(C)c(NC(=S)NC(C)C(c2ccccc2)N2CCN(C)CC2)c1 (centres unmarked),-48
6,O=C(c1ccc(Cl)cc1)C1CCCN(C2CCSCC2)C1 (centres unmarked),-78.9
7,Cc1cccn2c(=O)c3cc(C#N)c(=NC(=O)c4cccs4)n(CCCOC(C)C)c3nc12,-80.7
8,COc1ccccc1NC(=O)CSc1nnc(C2CCCCC2)n1N,5.54
9,CSc1cccc(CN2CCN(Cc3ccccc3)C(CCO)C2)c1 (centres unmarked),-57.7
10,CCC1(c2ccccc2)NC(=O)N(CC(=O)Nc2ccccc2N2CCCCC2)C1=O (centres unmarked),-15.8
11,Cc1ccc(C)c(NC(=O)CN(C)C(=O)CN2C(=O)C3CCCCC3C2=O)c1 (centres unmarked),10
12,COc1ccc(CCC(=O)Nc2ccc(S(=O)(=O)N3CCCC3)cc2)cc1OC,-11.8
13,O=C(NCCCN1CCCC1=O)c1cccc(C(F)(F)F)c1,-3
14,Cc1ccc(CN(CC(=O)NCc2ccccn2)S(=O)(=O)c2ccccc2)cc1,-23.9
15,CC(C)C(O)(C#CCN1CCCCC1)C(C)C,-1.16
16,CC(C)c1nnc(NC(=O)C2CCCN2C(=O)Nc2cccc(Cl)c2)s1 (centres unmarked),-18
17,COc1ccccc1NC(=O)NNC(=O)C(C)Oc1ccc2ccccc2c1 (centres unmarked),9.36
18,Cc1cc(Nc2ccc(N3CCOCC3)cc2)c2cccc(C)c2n1.Cl,-56.6
19,CSc1ccccc1N1CCN(C(=O)Nc2ccc3c(c2)NC(=O)CO3)CC1,-56.3
20,CCOc1cc(N2CCOCC2)c(OCC)cc1NC(=O)CN1CCN(Cc2ccc3c(c2)OCO3)CC1.Cl,-55.8
